Assay results: PubChem BioAssay (NCATS)
Inconclusive results are not listed. Active and inactive are the calls of the source. Unless noted, calls come from the whole dose curve.

Tests used:
[1] = target: Estrogen receptor (Homo sapiens) (UniProt P03372); experiment: qHTS assay for small molecule agonists of estrogen receptor alpha signaling (AID 588514);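 note: 0% = vehicle only and 100% = reference agonist; nearly all actives have a fitted effect of over 70% in size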
Summary of the method: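 Read-out: CCF4 fluorescence from a beta-lactamase reporter in ER-alpha-UAS-bla HEK 293 cells after 18 hrs of compound exposure at 37 C. Normalized to 20 nM 17-beta-estradiol (100%) and DMSO (0%).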

[2] = target: Androgen receptor (Homo sapiens) (UniProt P10275); experiment: qHTS assay for small molecule agonists of androgen receptor signaling (AID 588515; active = well fitted curve in the direction sought with a large enough effect in the signal ratio, with a control signal flat; the % refers to the signal ratio; note: % is set by controls: 0 for no effect and ±100 for the full control effect); conditions: AR-UAS-bla HEK293, beta-lactamase ratio, agonist 16 h; hits give high values
Androgen receptor (Homo sapiens), sequence (P10275 whole entry, looked up): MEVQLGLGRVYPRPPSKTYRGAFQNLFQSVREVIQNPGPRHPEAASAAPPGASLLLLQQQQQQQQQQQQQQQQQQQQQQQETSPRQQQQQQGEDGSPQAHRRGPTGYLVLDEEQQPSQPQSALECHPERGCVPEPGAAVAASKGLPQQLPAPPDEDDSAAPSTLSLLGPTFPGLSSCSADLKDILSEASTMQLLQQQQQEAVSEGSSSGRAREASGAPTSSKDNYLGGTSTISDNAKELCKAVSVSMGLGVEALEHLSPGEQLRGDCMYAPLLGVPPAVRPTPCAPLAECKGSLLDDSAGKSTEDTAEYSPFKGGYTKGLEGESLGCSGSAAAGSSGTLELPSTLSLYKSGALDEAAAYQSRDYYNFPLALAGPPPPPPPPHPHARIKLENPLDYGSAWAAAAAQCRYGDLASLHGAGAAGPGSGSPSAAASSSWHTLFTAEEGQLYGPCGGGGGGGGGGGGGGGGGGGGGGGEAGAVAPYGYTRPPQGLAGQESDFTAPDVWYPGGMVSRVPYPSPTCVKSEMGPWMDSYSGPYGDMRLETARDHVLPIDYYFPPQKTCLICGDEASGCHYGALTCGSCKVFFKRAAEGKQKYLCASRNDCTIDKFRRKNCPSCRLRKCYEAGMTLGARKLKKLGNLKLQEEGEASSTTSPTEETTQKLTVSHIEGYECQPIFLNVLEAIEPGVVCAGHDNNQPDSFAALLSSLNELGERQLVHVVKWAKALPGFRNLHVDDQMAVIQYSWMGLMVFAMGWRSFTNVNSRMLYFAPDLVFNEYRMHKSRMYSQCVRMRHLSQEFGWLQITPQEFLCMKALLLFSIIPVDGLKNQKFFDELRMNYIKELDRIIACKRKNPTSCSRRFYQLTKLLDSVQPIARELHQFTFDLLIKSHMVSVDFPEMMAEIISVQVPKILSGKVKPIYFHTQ
Summary of the method: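 Stimulation of an AR-responsive β-lactamase reporter in GripTite HEK293 cells was measured after 16 h compound exposure at 37 °C, via CCF4 fluorescence after 2 h RT. EC50 from Hill fits, normalized to R1881 at 30 nM.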

[3] = target: Androgen receptor (Homo sapiens) (UniProt P10275); experiment: qHTS assay for small molecule antagonists of androgen receptor signaling (AID 588516; active = well fitted curve in the direction sought with a large enough effect in the signal ratio, with a control signal flat, not every such curve was filed as active; the % refers to the signal ratio; note: % is set by controls: 0 for no effect and ±100 for the full control effect)
Summary of the method: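 AR-UAS-bla GripTite HEK 293 cells (2000/well) treated with compound titrations plus 10 nM R1881 for 16 h at 37C. Beta-lactamase read by CCF4 FRET (460/530 nm); IC50 from Hill fits, normalized to R1881 and DMSO control wells.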

[4] = target: Peroxisome proliferator-activated receptor gamma (Homo sapiens) (UniProt P37231); experiment: qHTS assay for small molecule agonists of peroxisome proliferator-activated receptor gamma signaling (AID 588536; active = well fitted curve in the direction sought with a large enough effect in the signal ratio, with a control signal flat, not every such curve was filed as active; the % refers to the signal ratio;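 note: 0% = DMSO basal wells and 100% = rosiglitazone at 2 µM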)
Peroxisome proliferator-activated receptor gamma (Homo sapiens), sequence (P37231 whole entry, looked up): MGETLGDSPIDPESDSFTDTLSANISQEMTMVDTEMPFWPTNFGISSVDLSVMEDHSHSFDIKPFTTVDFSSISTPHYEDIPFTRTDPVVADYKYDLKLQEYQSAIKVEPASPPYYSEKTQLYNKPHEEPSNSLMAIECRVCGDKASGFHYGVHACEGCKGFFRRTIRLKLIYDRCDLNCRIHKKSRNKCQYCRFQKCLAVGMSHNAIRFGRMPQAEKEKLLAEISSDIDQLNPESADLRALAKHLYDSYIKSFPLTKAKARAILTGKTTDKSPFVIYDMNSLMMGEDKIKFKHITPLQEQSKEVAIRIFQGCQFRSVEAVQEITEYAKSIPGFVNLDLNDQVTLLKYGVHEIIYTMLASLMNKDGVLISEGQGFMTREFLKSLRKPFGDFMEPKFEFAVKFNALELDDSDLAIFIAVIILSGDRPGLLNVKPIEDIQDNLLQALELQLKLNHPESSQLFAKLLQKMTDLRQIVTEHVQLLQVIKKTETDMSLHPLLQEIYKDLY
Summary of the method: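 Compound treatment: 16 h, 37 C, HEK293 GeneBLAzer cells. Detection: CCF4, 2 h RT. Values: Hill-fit EC50, efficacy as % of 2 uM rosiglitazone.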

[5] = qHTS assay for small molecule activators of the nuclear factor-kappa B (NF-kB) signaling pathway (AID 651749; active = well fitted activation curve with a large enough effect in the signal ratio; the % refers to the signal ratio; note: series mostly up to about 77 µM; % of control where 0% means no effect); conditions: NF-kB-bla ME-180 cells, beta-lactamase FRET ratio, 16 h; activation: hits give high values
Summary of the method: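 Beta-lactamase reporter expression, controlled by NF-kB response elements in ME-180 cells, was quantified fluorometrically via FRET disruption; cells at 2,000/well had been incubated with 23 nL test compound for 16 hr.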

[6] = qHTS assay for small molecule activators of the human pregnane X receptor (PXR) signaling pathway (AID 720659; call rule not given here; note: 0% is about no effect)
[7] = target: Glucocorticoid receptor (Homo sapiens) (UniProt P04150); experiment: qHTS assay for small molecule agonists of glucocorticoid receptor signaling (AID 588532; active = well fitted curve in the direction sought with a large enough effect in the signal ratio, with a control signal flat; the % refers to the signal ratio;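 note: 100% = dexamethasone at 0.1 µM and 0% = DMSO only wells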); conditions: HeLa MMTV-bla, beta-lactamase ratio, agonist, 18 h; activation: hits give high values, percent of dexamethasone control, DMSO zero
Glucocorticoid receptor (Homo sapiens), sequence (P04150 whole entry, looked up): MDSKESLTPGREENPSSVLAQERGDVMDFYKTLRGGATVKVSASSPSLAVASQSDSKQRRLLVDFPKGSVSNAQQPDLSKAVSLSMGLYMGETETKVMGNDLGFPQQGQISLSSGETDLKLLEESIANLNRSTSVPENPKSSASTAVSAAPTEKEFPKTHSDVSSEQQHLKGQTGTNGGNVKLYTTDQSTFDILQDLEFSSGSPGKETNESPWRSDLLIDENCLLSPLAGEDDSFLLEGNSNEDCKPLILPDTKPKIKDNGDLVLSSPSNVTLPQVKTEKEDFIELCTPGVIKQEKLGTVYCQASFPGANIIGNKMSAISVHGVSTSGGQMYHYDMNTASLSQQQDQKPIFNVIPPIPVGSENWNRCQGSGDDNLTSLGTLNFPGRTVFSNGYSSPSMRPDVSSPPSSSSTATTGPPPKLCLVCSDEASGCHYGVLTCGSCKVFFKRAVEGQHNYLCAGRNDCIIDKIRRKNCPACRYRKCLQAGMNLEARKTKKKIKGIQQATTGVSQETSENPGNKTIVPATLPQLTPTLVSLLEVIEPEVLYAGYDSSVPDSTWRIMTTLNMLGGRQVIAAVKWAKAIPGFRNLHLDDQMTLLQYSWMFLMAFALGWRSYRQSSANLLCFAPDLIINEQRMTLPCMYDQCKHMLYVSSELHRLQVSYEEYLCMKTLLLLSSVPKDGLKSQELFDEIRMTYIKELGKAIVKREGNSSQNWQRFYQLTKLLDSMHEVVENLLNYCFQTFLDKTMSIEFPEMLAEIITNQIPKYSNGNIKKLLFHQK
Summary of the method: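 Titration series, up to 92 uM, applied to GRE-bla HeLa cells for 18 h at 37 C. Detection by CCF4 FRET substrate after 2 h at RT.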

[8] = target: Bile acid receptor (Homo sapiens) (UniProt Q96RI1); experiment: qHTS assay for small molecule antagonists of farnesoid X receptor signaling (AID 588526); note: potency is the fitted concentration of half-maximal effect
Bile acid receptor (Homo sapiens), sequence (Q96RI1 whole entry, looked up): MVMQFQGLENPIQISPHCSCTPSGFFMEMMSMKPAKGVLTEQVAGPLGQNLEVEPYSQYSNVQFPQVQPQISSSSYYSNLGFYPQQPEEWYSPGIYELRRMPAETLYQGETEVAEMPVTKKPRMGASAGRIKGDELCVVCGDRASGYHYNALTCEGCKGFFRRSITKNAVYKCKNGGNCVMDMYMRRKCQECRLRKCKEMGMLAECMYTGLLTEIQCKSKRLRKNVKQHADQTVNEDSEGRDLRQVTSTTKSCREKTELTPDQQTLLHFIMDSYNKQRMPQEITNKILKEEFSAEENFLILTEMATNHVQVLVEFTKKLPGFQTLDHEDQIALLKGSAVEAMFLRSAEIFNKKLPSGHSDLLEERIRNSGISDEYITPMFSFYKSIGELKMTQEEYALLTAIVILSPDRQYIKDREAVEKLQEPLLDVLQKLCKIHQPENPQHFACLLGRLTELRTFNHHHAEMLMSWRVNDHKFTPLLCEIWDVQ
Summary of the method: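 Concentration-response titrations were fitted to the Hill equation for half-maximal inhibition and maximal response, with data normalised to 50 uM chenodeoxycholic acid and DMSO control wells. Cells: FXR-UAS-bla HEK293T, dialyzed FBS.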

[9] = target: Peroxisome proliferator-activated receptor delta (Homo sapiens) (UniProt Q03181); experiment: qHTS assay for small molecule antagonists of peroxisome proliferator-activated receptor delta signaling (AID 588535; active = well fitted inhibition curve with a large enough effect in the signal ratio, with a control signal flat, not every such curve was filed as active; the % refers to the signal ratio)
Peroxisome proliferator-activated receptor delta (Homo sapiens), sequence (Q03181 whole entry, looked up): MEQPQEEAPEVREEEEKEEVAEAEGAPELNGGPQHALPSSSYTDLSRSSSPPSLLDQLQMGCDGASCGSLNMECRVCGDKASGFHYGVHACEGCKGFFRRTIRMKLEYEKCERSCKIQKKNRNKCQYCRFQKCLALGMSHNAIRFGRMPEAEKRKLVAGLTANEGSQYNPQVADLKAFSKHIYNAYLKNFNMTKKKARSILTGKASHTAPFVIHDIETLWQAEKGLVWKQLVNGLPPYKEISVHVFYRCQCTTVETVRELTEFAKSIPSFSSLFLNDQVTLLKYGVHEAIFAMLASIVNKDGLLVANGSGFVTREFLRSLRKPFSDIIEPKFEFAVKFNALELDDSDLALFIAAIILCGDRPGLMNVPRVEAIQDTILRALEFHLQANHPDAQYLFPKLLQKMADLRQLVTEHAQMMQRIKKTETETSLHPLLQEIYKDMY
Summary of the method: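 Compounds tested in titration on PPAR-delta-UAS-bla HEK293T cells grown in charcoal/dextran-stripped serum (2%); beta-lactamase activity read via CCF4 emission at 460 and 530 nm.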

[10] = target: Peroxisome proliferator-activated receptor gamma (Homo sapiens) (UniProt P37231); experiment: qHTS assay for small molecule antagonists of peroxisome proliferator-activated receptor gamma signaling (AID 588537; active = well fitted inhibition curve with a large enough effect in the signal ratio, with a control signal flat, not every such curve was filed as active; the % refers to the signal ratio;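 note: reporter cells co-stimulated with 50 nM rosiglitazone agonist during compound treatment; % of control where 0% means no effect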)
Summary of the method: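 HEK293 cells, PPAR-gamma-UAS-bla, 3000/well. Pre-incubation 6-6.5 h, 37 C. Compound titration with rosiglitazone 50 nM final, 16 h. CCF4 dye, 2 h RT, dual-emission fluorescence.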

[11] = qHTS assay for small molecule agonists of the antioxidant response element (ARE) signaling pathway (AID 651741; active = well fitted activation curve with a large enough effect in the signal ratio; the % refers to the signal ratio; note: potency is the fitted concentration of half-maximal effect; for activation: % of control where 0% means no effect)
Summary of the method: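 Beta-lactamase reporter expression driven by the antioxidant response element in HepG2 cells was detected by fluorescence with LiveBLAzer B/G FRET substrate (2 h, room temperature) following 16 h compound treatment at 37 C.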

[12] = target: Estrogen receptor (Homo sapiens) (UniProt P03372); experiment: qHTS assay for small molecule antagonists of estrogen receptor alpha signaling (AID 588513; active = well fitted curve in the direction sought with a large enough effect in the signal ratio, with a control signal flat, not every such curve was filed as active; the % refers to the signal ratio; note: % is set by controls: 0 for no effect and ±100 for the full control effect)
Summary of the method: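 ER-alpha-UAS-bla GripTite HEK 293 cells in 2% charcoal/dextran-treated FBS medium; compounds titrated (1:2, duplicate), then stimulated with 0.5 nM 17-beta-estradiol for 18 h at 37C. CCF4 beta-lactamase fluorescence; Hill-fit IC50 and efficacy.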

[13] = target: Cytochrome P450 3A4 (Homo sapiens) (UniProt P08684); experiment: qHTS Assay for Inhibitors and Substrates of Cytochrome P450 3A4 (AID 884; active = well fitted curve in the direction sought with a large enough effect; an effect the other way counts as inactive or inconclusive; note: potency is the fitted concentration of half-maximal effect; nearly all actives have a fitted effect of over 50% in size)
Cytochrome P450 3A4 (Homo sapiens), sequence (P08684 whole entry, looked up): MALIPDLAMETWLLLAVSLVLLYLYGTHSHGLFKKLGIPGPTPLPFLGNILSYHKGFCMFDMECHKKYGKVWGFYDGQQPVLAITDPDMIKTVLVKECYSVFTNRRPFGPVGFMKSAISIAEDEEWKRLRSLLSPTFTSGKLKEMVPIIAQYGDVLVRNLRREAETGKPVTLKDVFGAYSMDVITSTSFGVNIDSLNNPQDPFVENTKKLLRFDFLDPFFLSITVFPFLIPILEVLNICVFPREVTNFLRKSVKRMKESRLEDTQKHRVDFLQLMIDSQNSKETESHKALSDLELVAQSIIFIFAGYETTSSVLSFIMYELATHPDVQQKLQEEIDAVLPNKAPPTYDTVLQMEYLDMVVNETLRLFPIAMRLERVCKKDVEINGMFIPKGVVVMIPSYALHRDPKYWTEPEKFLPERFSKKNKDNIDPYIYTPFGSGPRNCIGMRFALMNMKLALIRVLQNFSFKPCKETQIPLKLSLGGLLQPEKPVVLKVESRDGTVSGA
Summary of the method: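 Luminescent readout of luciferin produced by CYP3A4 (20 nM) dealkylation of Luciferin-PPXE, 25 uM (its KM). NADPH-driven reaction ran 60 min at RT after 10 min compound preincubation; data scaled to 57 uM ketoconazole as 100% inhibition.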

[14] = target: Cytochrome P450 3A4 (Homo sapiens) (UniProt P08684); experiment: qHTS Assay for Activators of Cytochrome P450 3A4 (AID 885; active = well fitted curve in the direction sought with a large enough effect; an effect the other way counts as inactive or inconclusive; note: nearly all actives have a fitted effect of over 65% in size)
Summary of the method: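 CYP3A4 activity: Luciferin-PPXE O-dealkylation, 25uM substrate, 200mM KPO4, RT throughout. Read-out is luciferase luminescence; higher values reflect activation.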

[15] = Confirmation and Secondary Assay for Modulators of Hemoglobin Beta Chain Splicing at IVS2 705 locus (AID 930; active = well fitted curve in the direction sought with a large enough effect; an effect the other way counts as inactive or inconclusive;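 note: HeLa cells stably expressing the EGFP-705 splicing reporter; GFP fluorescence per well restored by corrected splicing of the IVS2-705 intron in EGFP; series mostly up to about 46 µM; % of control where 0% means no effect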)
Summary of the method: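 HeLa IVS2-705 EGFP reporter cells, 500/well, compound 2 d at 37C; correct splicing yields fluorescent EGFP. Control: 500 nM antisense PNA. Read-out: total peak GFP intensity.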

Estrogen receptor (Homo sapiens), sequence (P03372 whole entry, looked up): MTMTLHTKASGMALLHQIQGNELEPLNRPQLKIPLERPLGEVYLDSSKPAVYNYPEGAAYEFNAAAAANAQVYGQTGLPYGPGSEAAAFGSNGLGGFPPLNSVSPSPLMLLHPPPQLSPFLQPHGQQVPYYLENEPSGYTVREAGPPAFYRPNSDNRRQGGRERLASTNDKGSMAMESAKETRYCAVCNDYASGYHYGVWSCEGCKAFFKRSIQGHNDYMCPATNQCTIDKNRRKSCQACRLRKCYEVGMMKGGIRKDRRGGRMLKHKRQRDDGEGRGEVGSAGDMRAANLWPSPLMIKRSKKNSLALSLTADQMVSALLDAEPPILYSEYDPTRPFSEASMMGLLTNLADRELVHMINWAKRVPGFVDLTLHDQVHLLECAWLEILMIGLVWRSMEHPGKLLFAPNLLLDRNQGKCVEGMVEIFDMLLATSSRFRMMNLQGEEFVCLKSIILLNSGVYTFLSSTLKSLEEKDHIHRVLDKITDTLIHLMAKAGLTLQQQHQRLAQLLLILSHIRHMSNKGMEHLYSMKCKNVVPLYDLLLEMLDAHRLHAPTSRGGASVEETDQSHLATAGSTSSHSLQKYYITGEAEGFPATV

C#CCN1C(=O)COc2cc(F)c(N3C(=O)C4=C(CCCC4)C3=O)cc21
inactive: Potency [1] | activation [2] 8.69% | Potency [3] | Potency [4] | activation [5] -1.45% | outcome [6]

Nc1c(Cl)c(F)nc(OCC(=O)O)c1Cl
inactive: Potency [1] | activation [2] 0.917% | Potency [3] | activation [7] -4.31% | Potency [4] | activation [5] 0.422% | outcome [6]

CC(C)(C)OOC(C)(C)c1ccc(C(C)(C)OOC(C)(C)C)cc1
inactive: Potency [1] | activation [2] 4.74% | Potency [3] | Potency [8] | Potency [9] | Potency [10] | Potency [11] | activation [5] 0.854%

CCOP(=O)(OCC)SCSP(=S)(OCC)OCC
inactive: Potency [1] | activation [2] -6.59% | Potency [3] | Potency [8] | activation [7] -5.04% | Potency [9] | Potency [4] | Potency [10] | activation [5] 1.64%

O=C(O)C(F)(F)C(F)(F)C(F)(F)C(F)(F)C(F)(F)F
inactive: Potency [12] | activation [7] 4.09% | Potency [9] | Potency [4] | Potency [11]

CC(Oc1ccc(Cl)cc1Cl)C(=O)O (stereo not given)
inactive: Potency [12] | activation [7] 6.74% | Potency [10] | activation [5] -1.28% | outcome [6]

COc1ccc(-c2ccccc2)cc1NNC(=O)OC(C)C
active: Potency [11] 54.5 µM
inactive: Potency [1] | activation [2] -16.7% | Potency [3] | Potency [8] | activation [7] -5.42% | Potency [4] | Potency [10] | activation [5] -0.684% | outcome [6]

CCOP(=O)(NC(C)C)Oc1ccc(S(C)(=O)=O)c(C)c1 (stereo not given)
inactive: Potency [1] | activation [2] 6.06% | Potency [3] | Potency [8] | activation [7] 2.64% | Potency [4] | Potency [10] | Potency [11] | activation [5] -0.438%

COC(=O)c1ccccc1S(=O)(=O)NC(=O)N(C)c1nc(C)nc(OC)n1
inactive: Potency [12] | Potency [9] | Potency [4] | Potency [10] | Potency [11] | outcome [6]

CC(C)Oc1cc(-n2nc(C(C)(C)C)oc2=O)c(Cl)cc1Cl
active: Potency [11] 61.1 µM
inactive: Potency [1] | activation [2] -15% | activation [7] 12% | Potency [9] | activation [5] 1.16%

CCOP(=S)(OCC)SCn1c(=O)oc2cc(Cl)ccc21
inactive: Potency [14] | outcome [15] | Potency [1] | activation [7] 0.851% | Potency [4]
active: Potency [13] 0.794 µM | Potency [11] 27.3 µM

O=C(Nc1ccccc1)Nc1cnns1
inactive: Potency [1] | Potency [8] | Potency [9] | activation [5] 0.693%

C=CCOC(=O)C(C)(C)OC(=O)c1cc(-n2c(=O)cc(C(F)(F)F)n(C)c2=O)ccc1Cl
inactive: Potency [1] | activation [7] -1.05% | Potency [9] | Potency [4] | Potency [10]

CCC(C)(NC(=O)c1cc(Cl)c(C)c(Cl)c1)C(=O)CCl (stereo not given)
inactive: Potency [1] | Potency [8] | activation [7] -7.44% | Potency [9] | Potency [4]

COc1cc(OC)nc(NC(=O)NS(=O)(=O)c2ncccc2OCC(F)(F)F)n1
inactive: Potency [1] | Potency [8] | activation [7] 3.36% | Potency [4] | Potency [10] | Potency [11]

O=C1c2ccccc2C(=O)C1C(=O)C(c1ccccc1)c1ccc(Cl)cc1 (stereo not given)
inactive: Potency [1] | activation [2] -4.67% | activation [7] -5.26% | Potency [9] | Potency [4] | activation [5] -3.47%
active: Potency [11] 54.5 µM

O=C(NC(=O)c1c(F)cccc1F)Nc1cc(Cl)c(OC(F)(F)C(F)F)c(Cl)c1
inactive: Potency [1] | activation [2] 7.72% | activation [7] 12.6% | Potency [10]

CC(C)OC(=O)C(O)(c1ccc(Br)cc1)c1ccc(Br)cc1
inactive: Potency [1] | activation [7] -15%

CC(C)N(C(=O)COc1nnc(C(F)(F)F)s1)c1ccc(F)cc1
active: Potency [11] 48.6 µM
inactive: Potency [1] | Potency [8] | activation [7] 1.07% | Potency [9] | Potency [4] | activation [5] -1.4%

CC(C)(C)C(O)/C(=C\c1ccc(Cl)cc1Cl)n1cncn1 (stereo not given)
inactive: Potency [1]

CC1=C(C(=O)Nc2ccccc2)S(=O)(=O)CCO1
active: Potency [11] 8.63 µM
inactive: Potency [1] | activation [7] -17.4% | activation [5] -0.594% | outcome [6]

CCCCOCCOC(C)=O
inactive: Potency [1] | activation [7] -12.9% | Potency [9] | Potency [4] | Potency [10] | outcome [6]

O=[N+]([O-])c1ccc(Cl)c([N+](=O)[O-])c1
inactive: Potency [1] | activation [2] -0.974% | Potency [10]
active: Potency [8] 35.5 µM

Nc1cccc(Cl)c1Cl
inactive: Potency [1] | Potency [3] | Potency [9] | Potency [4] | Potency [10] | Potency [11] | activation [5] -2.53% | outcome [6]

CNC(=O)Oc1cccc(N=CN(C)C)c1
inactive: Potency [1] | Potency [8] | Potency [9] | Potency [10] | outcome [6]

CC1(C)C(C(=O)OC(C#N)c2cccc(Oc3ccccc3)c2)C1(C)C (stereo not given)
inactive: Potency [1] | Potency [9] | activation [5] 2.53%
